# Out of some 300,000 compounds screened, about 3,200 (1.1%) were called active. Rule as the data show it: active = inhibition above about 75%; inconclusive = no clear call, values can overlap the other calls; inactive = below that; tested in HMLE shEcad cells. The sample as a whole holds a higher share of actives than the screen did.
# Assay: cancer stem cell viability inhibitors, primary screen, luminescence (AID 2717)
# Conditions: cancer stem cell-like cells viability, at 7.5 µM, stronger effect = higher value
row,SMILES,inhibition
1,CN1CCN(CCCNC(=O)c2ccc(/C=C3\Oc4ccccc4N(Cc4ccc(Cl)cc4)C3=O)cc2)CC1,103% (active)
2,COc1ccc(OC)c(/C=C/C(=O)c2ccc3c(c2)OCO3)c1,23.6% (inactive)
3,O=C(c1cnccn1)N1CCN(S(=O)(=O)c2cccc(Cl)c2)CC1,-17.3% (inactive)
4,COc1cc(OC)cc(-c2sc3ccc(OC)cc3c2-c2ccc3cc[nH]c3c2)c1,137% (active)
5,COc1ccc(N=Nc2ccc(O)c(P(=O)(c3ccccc3)c3ccccc3)c2)cc1,13.4% (inactive)
6,COc1cc(OC)cc(-c2c(-c3cccs3)c3cc(-c4ccc(OC)cc4F)ccc3n2C)c1,-6.57% (inactive)
7,CC(OC(=O)c1cc2ccccc2[nH]1)C(=O)N(C)c1ccccc1 (stereo not given),-15.8% (inactive)
8,COc1ccc(/C=C/C(=O)Nc2ccc(C34CC5CC(CC(O)(C5)C3)C4)cc2)cc1OC,91% (active)
9,N#Cc1c(-c2ccccc2)nc(SCc2ccc([N+](=O)[O-])cc2)[nH]c1=O,3.97% (inactive)
10,C=CCC[C@H](Cc1ccc(F)cc1)C(=O)OC[C@@H](Cc1c[nH]c2ccccc12)NC(=O)[C@H](CC=C)CC(=O)N[C@H](CO)Cc1ccccc1,24.2% (inactive)
11,NC1=NC(=O)C(Cc2cccc(Cl)c2Cl)S1 (stereo not given),14.4% (inactive)
12,Nc1nonc1-n1nnc(C(=O)N/N=C/c2ccccc2O)c1CN1CCCC1,62% (inactive)
13,CCN(C(=O)CSc1nnnn1-c1ccc(OC)cc1)C1CCS(=O)(=O)C1 (stereo not given),-11.6% (inactive)
14,CN(c1ccccc1)S(=O)(=O)c1ccc(C(=O)N2CCN(c3ccccc3Cl)CC2)cc1,-0.098% (inactive)
15,O=C(COc1ccc(F)cc1Br)NCC1COc2ccccc2O1 (stereo not given),6.88% (inactive)
16,C/C(=N\NC(=S)NC(C)C)c1ccc(C(C)(C)C)cc1,77.5% (active)
17,O=C(COCc1cc(-c2ccc3c(c2)OCO3)on1)N1CCN(c2cccc(Cl)c2)CC1,36.2% (inactive)
18,CCc1c(C)sc(NC(=O)/C=C/c2ccc3c(c2)OCO3)c1C(=O)OC,96.5% (active)
19,O=C(CCCOc1ccccc1)NNC(=O)c1ccc(Cl)cc1,-7.46% (inactive)
20,CCCCC(=O)Nc1nc(C)c(-c2csc(Nc3ccc(Cl)cc3)n2)s1,63.1% (inactive)
21,Cn1nnnc1SCC(=O)Nc1sccc1C(N)=O,-11.4% (inactive)
22,O=C(CCNC(=O)c1ccccc1Cl)NN=Cc1ccco1,-8.03% (inactive)
23,CN=C(Nc1cccc(S(=O)(=O)N2CCOCC2)c1)c1ccccc1,-5.3% (inactive)

row,SMILES,inhibition
1,CC1(C)Cc2ccccc2-c2[nH]c(=S)[nH]c(=O)c21,0.325% (inactive)
2,O=C(COC(=O)CN1C(=O)C2CCCCC2C1=O)Nc1ccc(F)c(F)c1F (stereo not given),-26.6% (inactive)
3,CC1CCCCC1NC(=O)COc1ccc(C#N)cc1 (stereo not given),-1.85% (inactive)
4,O=C(O)/C=C/C(=O)Nc1ccc(F)cc1F,-20.2% (inactive)
5,COc1ccccc1-c1nnc(-c2ccc(F)cc2)o1,4.47% (inactive)
6,COc1ccc(/C=C(\C#N)c2c[nH]c3ccccc23)cc1,102% (active)
7,COc1cc(OC)cc(C(=O)NCC(=O)OCC(=O)NC(C)CCc2ccccc2)c1 (stereo not given),-13.2% (inactive)
8,CC(=O)Nc1ccc(SC[C@H](Cc2ccccc2)N2CC[C@@H](C)CCC2=O)cc1,1.36% (inactive)
9,CCc1ccc(-c2nn(-c3ccccc3C)cc2C(=O)N2CCN(C3CCS(=O)(=O)C3)CC2)cc1 (stereo not given),-16.1% (inactive)
10,CC(OC(=O)c1c(F)cccc1F)C(=O)NCCC1=CCCCC1 (stereo not given),-17.6% (inactive)
11,NC(=O)NC(=O)CSc1nc2cc([N+](=O)[O-])ccc2n1-c1cccc(C(F)(F)F)c1,84.3% (active)
12,O=C(CC1SC(N2CCOCC2)=NC1=O)Nc1ccccc1F (stereo not given),-28.9% (inactive)
13,CCC1(CC)Cc2ccccc2-c2nc3ccccc3c(=O)n21,1.88% (inactive)
14,CCC(=O)/C(=C(/O)c1ccccc1)c1nc2ccccc2[nH]1,-8.67% (inactive)
15,Cc1ccc(OCCC(=O)Nc2ccc(S(=O)(=O)Nc3nccs3)cc2)cc1,-5.72% (inactive)
16,Cc1ccc(N2C(=O)C3C4C=CC(CC4)C3C2=O)cc1Br (stereo not given),84.8% (active)
17,O=C(CN1C(=O)NC2(CCOc3ccccc32)C1=O)Nc1cccc([N+](=O)[O-])c1 (stereo not given),0.94% (inactive)
18,Cc1cccc(NC(=O)c2nc[nH]c2C(=O)NCC(=O)OCc2ccccc2)c1,-0.27% (inactive)
19,Oc1ccc(/C=N/Nc2nc(-c3ccccc3F)nc3ccccc23)c(O)c1,123% (active)
20,CCN1/C(=C/c2ccc3ccc(C)cc3[n+]2CC)Sc2ccccc21,17.6% (inactive)
21,O=C(OCC(=O)N1CCCCCC1)c1ccc(Cl)nc1,15.6% (inactive)
22,O=C(Oc1ccc(-c2nc(-c3ccccn3)no2)cc1)c1ccccc1,129% (active)
23,OC(CNCC1CCCO1)Cn1c2ccc(Br)cc2c2cc(Br)ccc21 (stereo not given),116% (active)

row,SMILES,inhibition
1,N#CCCN(C(=O)COC(=O)c1ccc2c(c1)OCCO2)c1ccccc1,-4.1% (inactive)
2,O=C1N[C@@H](c2ccccc2)COC(=O)[C@H](Cc2ccc(F)cc2)C/C=C\C[C@@H]1CC(=O)N(CCO)Cc1ccccc1,9.15% (inactive)
3,Cc1cc(C)c(CN2CCN(C(=O)Cn3ccc(NC(=O)OCc4ccccc4)nc3=O)CC2)c(C)c1,-17.4% (inactive)
4,Cc1ccc2nc(-c3cccnc3)c(NC3CCCC3)n2c1,-4.39% (inactive)
5,COc1ccc(-c2oc(/N=C/N3CCCC3)c(C#N)c2-c2ccc(OC)cc2)cc1,-4.12% (inactive)
6,COc1ccc(C2CC(c3cccs3)=NN2c2ccccc2)cc1 (stereo not given),4.92% (inactive)
7,COc1ccccc1CNC(=O)c1ccc(Cl)c(S(=O)(=O)N2CCCC2)c1,-0.0556% (inactive)
8,CO[C@@H]1[C@@H](OC(N)=O)[C@@H](O)C(Oc2ccc3c(O)c(NC(=O)c4ccc(O)c(CC=C(C)C)c4)c(=O)oc3c2C)OC1(C)C (stereo not given in full),-16% (inactive)
9,O=S(=O)(Nc1ccc(O)c2ccccc12)c1ccc(OC(F)(F)F)cc1,106% (active)
10,Oc1ccc(CN2CCN(c3ncccn3)CC2)cc1,-8.35% (inactive)
11,O=C(NCc1ccc2c(c1)OCO2)c1c(-c2ccsc2)sc2ccccc12,58.2% (inactive)
12,CC(C)NC(=O)Nc1cccc2c1O[C@H](CN(C)S(=O)(=O)c1cccs1)[C@@H](C)CN([C@H](C)CO)C2=O,-18% (inactive)
13,O=C(CN1C(=O)NC2(CCCCCC2)C1=O)Nc1ccc([N+](=O)[O-])cc1,-18.6% (inactive)
14,Cc1csc(NC(=O)NC2(C(F)(F)F)Oc3ccccc3O2)n1,36.6% (inactive)
15,O=c1c(-c2ccccc2)coc2cc(O)ccc12,0.886% (inactive)
16,CCNC(=S)N1CCN(S(=O)(=O)c2ccc(Cl)s2)CC1,-8.45% (inactive)
17,COCCCNC(=O)CC1C[C@H](C(=O)N2CCCCC2)[C@@]2(CCc3ccccc3)c3[nH]c4ccccc4c3CCN2C1=O (stereo not given in full),-19.5% (inactive)
18,CC1Sc2ccc(C(=O)NCc3ccccc3Cl)cc2NC1=O (stereo not given),-22.7% (inactive)
19,O=C1CC(c2ccccc2)=NN1c1ccc([N+](=O)[O-])cc1,101% (active)
20,O=C(NNC(=O)c1ccc(Cl)cc1Cl)c1cccs1,5.32% (inactive)
21,CCCCn1c(CN2CCN(CCO)CC2)nc2ccccc21,-13.9% (inactive)
22,COc1ccccc1-c1sc2ccccc2c1-c1ccc(C(C)=O)cc1,29.6% (inactive)
23,CCCc1cc(=O)[nH]c(SCC(=O)OCc2ccccc2)n1,4.11% (inactive)

row,SMILES,inhibition
1,O=C(NCc1ccc2c(c1)OCO2)c1cc([N+](=O)[O-])ccc1N1CCOCC1,46.4% (inactive)
2,Clc1cccc(N=C2NN=C(c3ccc4c(c3)OCCO4)CS2)c1,17.2% (inactive)
3,CC(Sc1ccccc1F)C(=O)Nc1cccc(S(=O)(=O)N2CCOCC2)c1 (stereo not given),-6.48% (inactive)
4,COc1ccc(C=Nc2cccc3ncccc23)cc1,-1.64% (inactive)
5,Cc1ccc2c(c1)c1ncn(CCC3=CCCCC3)c(=O)c1n2C,79.2% (active)
6,COc1ccc(C2=NN(c3nc4ccccc4s3)C(=O)C2)cc1,81.2% (active)
7,COc1ccc2c(c1)[C@H]1[C@H](CO2)[C@H](c2ccccc2)[C@]2(C)C(=O)Nc3cc(F)c(F)cc3C(=O)N12,21.6% (inactive)
8,O=C(Nc1cc(S(=O)(=O)N2CCOCC2)ccc1N1CCOCC1)c1c(F)cccc1Cl,-17.5% (inactive)
9,CNC[C@H]1Oc2c(NC(=O)C3CCCCC3)cccc2C(=O)N([C@H](C)CO)C[C@@H]1C,1.2% (inactive)
10,Cc1cc(C)cc(NS(=O)(=O)c2ccc(F)cc2)c1,-6.47% (inactive)
11,Cc1ccc(C(=O)Nc2ccc3c(c2)OCCO3)cc1S(=O)(=O)N1CCOCC1,-3.87% (inactive)
12,Cc1ccc(CSc2nc(-c3ccccc3)c(C#N)c(=O)[nH]2)cc1,27.6% (inactive)
13,O=C(COC(=O)c1ccc2c(c1)OCCO2)NCc1ccccc1Cl,-17.4% (inactive)
14,COc1cccc(/C(C)=N/Nc2ncc(Cl)cc2Cl)c1,24.2% (inactive)
15,Cc1cc(Cl)ccc1NNC(=O)c1snnc1C,75.1% (active)
16,N#CCSc1nc2ccc(N3CCOCC3)cc2c(=O)n1CCc1ccccc1,77.9% (active)
17,Cc1ccc(C(=O)NCC(=O)NC2CC2)cc1,-14.8% (inactive)
18,CC(=O)C(CC(=O)N1CCCC1)C(=O)Nc1ccc(Cl)cc1 (stereo not given),-5.74% (inactive)
19,CCOC(=O)[C@H]1[C@H]2COc3cc(OC)ccc3[C@@H]2N2C(=O)CN(Cc3ccc(Cl)cc3)C(=O)[C@@]12C,-21.1% (inactive)
20,Fc1ccc(/C=N/Nc2nc(-c3cccnc3)nc3ccccc23)cc1,5.78% (inactive)
21,Cc1ccc(-n2[nH]c(C)c(/C=N/NC(=O)c3cccc([N+](=O)[O-])c3)c2=O)cc1C,104% (active)

# Reference: PubChem BioAssay AID2717 (Broad Institute, 2010)
